An excerpt weighted towards active compounds, which were near 12% of everything screened.
Pf growth 96h: P. falciparum growth inhibition at 96 hours; Potency, µM (doses to about 28.7 µM), for inactives: at the highest dose activity change, negative = inhibition, actives largely listed as inhibitors; P. falciparum luciferase reporter growth, 96 h; hit rate 6.9% among 320,000; AID 504834; also: % is scaled to controls: 0 for no effect and ±100 for the full control effect
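P. falciparum expressing integrated firefly luciferase grown in erythrocytes (2% hematocrit, 0.05% parasitemia final) with compounds for 96 hours at 37 C, 5% CO2. Growth inhibition read as loss of luminescence after adding luciferase detection reagent.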
Sm TGR inh: S. mansoni TGR enzyme inhibition. purified TGR, DTNB reduction, TNB absorbance 405 nm. Potency, µM (top dose mostly 114 µM), for the others: at the highest dose activity change, negative = inhibition, usual class: inhibitors. hit rate 3% among 360,000. AID 485364; also: % is scaled to controls: 0 for no effect and ±100 for the full control effect; nearly all actives have a fitted effect of over 60% in size
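TGR 20 nM + NADPH 100 uM (dispensed conc.), cpd preinc 15 min RT; start with NADPH (500 uM addition) then DTNB (15 mM addition). Kinetic TNB absorbance, 405 nm filter. Four-parameter Hill fit across titration.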
SARS PLP yeast: blocks SARS-CoV papain-like protease in a yeast assay; S. cerevisiae expressing SARS-CoV PLpro, growth rescue; Potency, µM (highest dose often 32.9 µM), for the others: top-dose activity, positive = growth rescue, actives largely listed as activators; hit rate 0.19% among 330,000; AID 485353; calls by dose curve; also: 0% is about no effect; nearly all actives have a fitted effect of over 55% in size
Pf growth 48h: inhibits P. falciparum growth in the first generation, 48 h | P. falciparum luciferase growth in erythrocytes, 48 h | Potency, µM (highest dose often 28.7 µM), for the others: top-dose activity change, negative = inhibition, hits mostly inhibitors | hit rate 5.9% among 310,000; also: % is scaled to controls: 0 for no effect and ±100 for the full control effect
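Read-out is firefly luciferase luminescence from an integrated reporter in P. falciparum, so falling signal marks reduced parasite growth. Infected erythrocytes were at 2% hematocrit and 0.1% parasitemia (final) in Albumax-supplemented RPMI 1640.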
The depositor's hits bear a star; ? = inconclusive; nt = no result shown; [ ] = dose if it differs, or a comment. Unless noted, calls follow the shape of the dose curve; as a rule, active = well fitted curve in the direction sought with a large enough effect; inconclusive = small, poorly fitted or top-dose-only effect, or another doubt; inactive = no such curve, though single readings can be large; an effect the other way counts as inactive or inconclusive. Potency is read from the fitted curve at half-maximal effect.

SMILES	Pf growth 96h	Sm TGR inh	SARS PLP yeast	Pf growth 48h
CCCC(c1nnnn1Cc1ccc(OC)cc1)N1CCN(c2ccccc2)CC1 (stereo not drawn)	-26%	2%	-3%	13µM*
CCOc1cc(/C=N/NC(=O)C(OC)c2ccccc2)ccc1O (stereo not drawn)	63%	-36%	?	-10%
CS(=O)(=O)NCCNc1ccc(C(F)(F)F)cc1[N+](=O)[O-]	3%	-1%[57.1 µM]	-1%	14%
Cc1cc(NC(=O)c2ccc(NC(=O)CCS(=O)(=O)c3cccs3)cc2)ccc1Br	nt	8%	nt	nt
Cc1nn(-c2ccccc2)c(OC(=O)c2ccccc2)c1S(=O)(=O)c1ccccc1	nt	-9%	nt	nt
O=C(N/N=C/c1ccc(OC(F)F)cc1)c1ccc(CSc2nc3ccccc3[nH]2)cc1	13µM*	-6%	?	-28%
CC(Oc1cc2oc(=O)c3c(c2cc1Cl)CCC3)C(=O)NCc1ccccn1 (stereo not drawn)	7%	1%	-14%	25%
COc1ccc2c(c1)c(CC(=O)Nc1ccc(C)cc1)c(C)n2C(=O)c1ccc(Cl)cc1	-13%	-15%	1%	nt
CCOc1ccc(N2CC(NC(=O)c3ccc(Cl)cc3)CC2=O)cc1 (stereo not drawn)	nt	11%	nt	nt
COc1ccc(C(=O)Sc2nncc3ccccc23)cc1	34%	20µM*	-2%	36%
Cc1ccc(C)c(-n2cc(CNC(C)Cn3cncn3)c(-c3ccccc3)n2)c1 (stereo not drawn)	?	3%	1%	13µM*
COc1ccc(-c2cc(-c3ccccc3)nc(SCC(=O)Nc3ncc(C)s3)c2C#N)cc1	?	5%	21%	8.3µM*
O=C(CCc1ccccc1)NC(c1cccs1)c1cc(Cl)c2cccnc2c1O (stereo not drawn)	10%	-5%	12%	0.41µM*
NNC(=O)CN1C(CN2CCOCC2)=Nc2ccc(Br)cc2C1c1ccccc1 (stereo not drawn)	13µM*	nt	1%	?
COc1cccc(/C=C/C2=CC(C)(C)NC(=S)N2)c1	?	nt	1%	-13%
O=C1NC(=S)N(c2ccccc2F)C(=O)/C1=C\c1cccs1	61%	7.9µM*	-55%	2%
C/C(=N\NC(=S)NC1CCCCC1)c1c(F)cccc1F	10µM*	1%	-6%	-15%
COc1ccc2c(c1)[C@H]1[C@H](CO2)[C@H](c2ccccc2)[C@]2(C)C(=O)N(Cc3ccc(C)cc3)CC(=O)N12	nt	nt	2%	nt
COc1cccc(NC(=O)C2=C(C)C(=O)OC23CCN(C(C)=O)CC3)c1	nt	-11%	nt	nt
Cn1c(Cc2nc3ccccc3n2C)nc2ccccc21	30%	-5%	5%	?
Cc1nnsc1C(=O)N1CCCC(N2CCN(c3ccc(F)cc3)CC2)C1 (stereo not drawn)	33%	-5%	0.71µM*	0%
CCOCCCNc1nc(C(F)(F)F)nc2c1nnn2Cc1ccccc1Cl	-20%	0%	0%	18%[0.00184 µM]
Cc1cc2c(c(CO)c1CCO)C(=O)[C@@H](C)[C@@H]2O	nt	nt	3%	nt
CCN(CC(=O)Nc1c(F)cccc1F)C(=O)c1cccc(S(=O)(=O)N(C)c2ccccc2)c1	-3%	5%	-1%	?
O=C(NNc1ccc(O)cc1)c1ccc(Br)cc1	153%	22µM*	6%	28%
SMILES	Pf growth 96h	Sm TGR inh	SARS PLP yeast	Pf growth 48h
CCOC(=O)c1ccc(Nc2cc(C)nc(C)c2C(=O)OCC)cc1	nt	29%	-4%	3%
Cc1ccc(S(=O)(=O)N2CCN(Cc3nnc(-c4c(-c5ccccc5)noc4C)o3)CC2)cc1	?	-3%	1%	?
COc1ccc(/C=C/C(=O)Nc2cc(C)nn2-c2nc3ccccc3n2Cc2cccc([N+](=O)[O-])c2)cc1	9.3µM*	4%	4%	?
Oc1ccccc1-n1c(-c2ccccc2)ccc1-c1ccccc1	5.9µM*	-2%	-4%	9.3µM*
CCn1c(NC(=O)c2ccccc2)nc2ccccc21	10µM*	1%	-1%	12µM*
O=C(NC(=S)NCc1ccccc1)c1ccccc1F	14%	?	17%	2%
CCc1ccc(N(C(=O)C(F)(F)F)C(C(=O)NC2CCCCC2)c2ccncc2)cc1 (stereo not drawn)	2.6µM*	-2%	-2%	13µM*
Cc1ccc(NC(=O)Cn2c(=O)n(CCCCC(=O)NCc3ccco3)c(=O)c3ccccc32)cc1	6%	-21%	1%	nt
Cc1ccc(S(=O)(=O)Nc2nc(-c3ccccc3)cs2)cc1	0%	-22%	-3%	-1%
O=C(O)CN1C(=O)/C(=C\C(Br)=C\c2ccccc2)SC1=S	3%	20µM*	0%	?
COc1ccc(S(=O)(=O)N2CCN(CC3CC=CCC3)CC2)cc1 (stereo not drawn)	?	-2%	0%	19%
CN(CC(=O)N1CCOCC1)S(=O)(=O)c1cc(Cl)ccc1Cl	103%	-1%	1%	9%
CCOc1ccccc1CN1CCN(CC2=Cc3cc(OC)ccc3OC2)CC1CCO (stereo not drawn)	?	-31%	0%	9.3µM*
Cc1ccc(OCC(=O)NCC2(N3CCN(C)CC3)CCCCC2)cc1C	nt	2%	nt	nt
CCc1nnc(NC(=O)c2ccc(F)c(S(=O)(=O)N3CCCCC3)c2)s1	12µM*	-19%	-5%	8%
CCOC(=O)c1c(NC(=O)c2ccc(S(=O)(=O)N3CCOCC3)cc2)sc2c1CCN(C)C2	?	2%	6%	12µM*
CC(=O)/C(=C/N(C)C)C(=O)Nc1ccc(Cl)cc1Cl	-8%	?	-5%	2%
NC(=S)N/N=C/c1ccc(C23CC4CC(CC(C4)C2)C3)cc1	?	-7%	?	2.6µM*
CC1CCCC(C)N1C(=O)Cn1c(SCC(=O)NCc2ccc3c(c2)OCO3)nc2ccccc21 (stereo not drawn)	-18%	6%	6%	6.6µM*
CCCCn1c(NCCN(C)C)nc2c1c(=O)[nH]c(=O)n2C	4.7µM*	11%	-12%	24%
CC(=O)c1cccc(NC(=O)N2CCCCCC2)c1	-3%	2%	2%	8%
CCOC(=O)[C@H]1[C@H]2COc3ccccc3[C@@H]2N2C(=O)c3cc(Br)ccc3NC(=O)[C@@]12C	6.6µM*	0%	4%	4.1µM*
CCOc1ccccc1C(=O)N1CCC(n2nnc3cc(C)ccc32)CC1	-17%	-26%	-10%	?
CC1(C)CC2(CC(c3cccs3)c3cc(Cl)c(O)cc3O2)NC(=S)N1 (stereo not drawn)	?	8%	1%	?
Cc1ccc(NC(=O)C2CCN(S(=O)(=O)c3ccc4[nH]c(=O)ccc4c3)CC2)cc1C	nt	-1%	nt	nt

From PubChem
